CaV13 FRET inh – Primary screen for inhibitors of IQ motif and Ca2+-dependent inactivation inhibitor domain binding in CACNA1D, Förster resonance energy transfer in living cells, …. HEK cells, CFP/YFP FRET ICDI-IQ, plate reader, 10 min; percent FRET-ratio fall versus neutral wells. inhibition, % at 12.3 µM. 0.098% of 340,000 active. AID 743397;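 active = mean replicate inhibition of at least 30% and at least 1% of replicates passing that level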;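 also: 0% = median of the neutral control wells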
PfM18AAP inh-1 – blocks P. falciparum M18 aspartyl aminopeptidase. AID 1822. recombinant PfM18AAP, H-Glu-NHMec fluorogenic cleavage. 1.2% of 290,000 active. inhibition, % at 7.35 µM;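 active = inhibition above the campaign mean inhibition over all tested compounds plus 3 SD, cut at about 28% in these data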;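 also: 0% = plate median of test compound wells and 100% = 2 mM ZnCl2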
ALR inh – human ALR oxidase inhibition via reduced H2O2. P55789. purified ALR, DTT oxidation, H2O2 HRP-luminol luminescence. inhibition, % (concentration not given with the values). 3.8% of 290,000 active;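 active = mean replicate inhibition above about 79%, with every replicate also reaching it, limit read from the data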
PolyA inhibitor – yeast polyadenylation inhibition. S. cerevisiae SKY197-pL101 polyadenylation reporter, beta-gal luminescence; efflux-impaired pdr1/pdr3 knockout yeast; score 100 = 6 SD above DMSO. activity score, % at 12 µM. 0.02% of 300,000 active. AID 1875;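 active = lowest replicate activity score at least 50, where 100 means six control SD above control mean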;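 also: yeast exposed to compound for 9 h at 30 °C; higher score means more reporter readthrough which indicates perturbed polyadenylation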
IDE act – boosts human insulin-degrading enzyme activity in HEK cells; activation, % at 5.96 µM; FAbeta-B cleavage, fluorescence polarization; 0% vehicle, 100% cell-free pure enzyme wells; AID 493087; 0.073% of 340,000 active;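 active = activation above the mean of all tested compounds plus 3 SD, set per screening campaign, cut at about 17% in these data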
Target sequence (P14735 whole entry, looked up): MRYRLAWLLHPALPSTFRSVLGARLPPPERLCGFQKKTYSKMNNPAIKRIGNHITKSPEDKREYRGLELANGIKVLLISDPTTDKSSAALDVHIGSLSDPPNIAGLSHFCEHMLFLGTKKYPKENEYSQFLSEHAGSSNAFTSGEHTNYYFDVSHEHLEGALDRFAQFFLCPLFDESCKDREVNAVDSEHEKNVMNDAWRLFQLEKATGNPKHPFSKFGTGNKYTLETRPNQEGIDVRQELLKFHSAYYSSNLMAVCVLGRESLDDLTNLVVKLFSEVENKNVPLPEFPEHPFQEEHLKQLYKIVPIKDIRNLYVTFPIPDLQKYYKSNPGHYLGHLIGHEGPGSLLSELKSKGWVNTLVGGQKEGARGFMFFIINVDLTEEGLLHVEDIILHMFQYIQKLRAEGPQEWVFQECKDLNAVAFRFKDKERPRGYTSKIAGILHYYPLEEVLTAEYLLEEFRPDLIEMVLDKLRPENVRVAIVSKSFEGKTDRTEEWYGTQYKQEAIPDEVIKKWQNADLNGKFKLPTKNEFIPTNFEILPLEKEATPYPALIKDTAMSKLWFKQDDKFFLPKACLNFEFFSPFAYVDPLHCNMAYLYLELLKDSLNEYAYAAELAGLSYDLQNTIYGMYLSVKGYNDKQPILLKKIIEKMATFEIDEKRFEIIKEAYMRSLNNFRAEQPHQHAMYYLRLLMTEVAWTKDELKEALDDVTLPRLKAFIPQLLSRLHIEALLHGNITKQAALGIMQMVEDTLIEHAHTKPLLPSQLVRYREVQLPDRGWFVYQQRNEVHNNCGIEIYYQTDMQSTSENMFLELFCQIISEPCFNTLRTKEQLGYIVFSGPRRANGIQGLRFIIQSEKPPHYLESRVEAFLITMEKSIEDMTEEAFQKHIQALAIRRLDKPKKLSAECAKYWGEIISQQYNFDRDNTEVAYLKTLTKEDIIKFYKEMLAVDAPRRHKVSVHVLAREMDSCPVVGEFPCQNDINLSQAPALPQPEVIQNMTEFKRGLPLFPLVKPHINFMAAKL
IDE inh – cellular human IDE inhibition. P14735. 0.41% of 320,000 active. HEK cells, FAbetaB cleavage, fluorescence polarization. AID 434962. inhibition, % at 5.59 µM;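 active = percent inhibition above the average of all tested compounds plus 3 SD, set per screening campaign, cut at about 16% in these data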;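 also: IDE supplied by intact live HEK cells; FP after avidin binding of uncleaved biotin substrate so inhibition keeps polarization high; 0% = DMSO wells and 100% = 60 µM reference IDE inhibitor Ii1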
PfM18AAP inh-2 – confirmation of Plasmodium falciparum M18 aspartyl aminopeptidase inhibitors. shares compounds with PfM18AAP inh-1. recombinant PfM18AAP, H-Glu-NHMec fluorogenic cleavage. inhibition, % at 7.35 µM. 28% of 2,400 active;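 active = mean inhibition over replicate wells above the hit cutoff set for the earlier primary screen, cut at about 29% in these data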;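 also: 0% = median of test compound wells and 100% = 2 mM ZnCl2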
CTSL1 counter – counter-screen for PFM18AAP inhibitors: confirmation of human cathepsin L inhibitors | shares compounds with PfM18AAP inh-1 | inhibition, % at 5.96 µM | purified cathepsin L1, Z-Leu-Arg-MCA fluorescence | 2,400 tested, under 10 active;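 active = average inhibition across replicates above the hit cutoff set in the earlier primary screen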;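 also: 0% = median of test compound wells and 100% = Z-Phe-Ala-diazomethylketone 1 µM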
The depositor's hits bear a star; x = no result given. Compounds with a hit are over-represented: about 4.1% of the library has one in this group of screens.

SMILES	CaV13 FRET inh	PfM18AAP inh-1	ALR inh	PolyA inhibitor	IDE act	IDE inh	PfM18AAP inh-2	CTSL1 counter
CCC1CCCCN1CCCNC(=O)c1ccc2c(c1)NC(=O)CN2C (stereo not drawn)	-5	32*	-2	21	-3	6	-13	5
Cn1c(N)c(C(=O)COC(=O)CCC(=O)c2ccc(F)cc2)c(=O)n(C)c1=O	-2	-4	7	-1	-4	2	x	x
CC1CCCN(C(=O)c2nn(C)c3c2CSc2ccccc2-3)C1 (stereo not drawn)	3	42*	40	-1	-3	1	2	-1
O=C(O)c1cccc(-c2ccc(/C=N/n3cnnc3)o2)c1	-2	32*	-10	11	0	4	-12	7
CCOC(=O)N1CCC(NC(=O)c2ccc3c(c2)N=C(CC)c2ccccc2S3)CC1	-6	3	-4	-10	-2	0	x	x
CCOC(=O)c1cc(C(=O)Nc2sc3c(c2C#N)CCCC3)nn1C	x	37*	5	19	-3	1	-39	-4
C[C@H]1CN([C@@H](C)CO)C(=O)CCCn2nncc2CO[C@H]1CN(C)C(=O)Nc1ccc2c(c1)OCO2	-6	x	x	x	x	x	x	x
Cc1occc1C(=O)NC(C)CCc1ccccc1 (stereo not drawn)	x	-3	-5	-14	-1	2	x	x
Oc1c(Cl)cc(Cl)cc1C=Nc1ccc2c(c1)OCCO2	-10	13	-5	-33	5	-2	x	x
NNc1ncnc2c1cnn2-c1ccccc1	x	36*	53	-7	5	2	-3	-1
Cc1ccc(OCC(=O)n2cnnc2N)c(C)c1	x	57*	-2	-6	x	2	54*	-4
O=C(CSc1ncn[nH]1)Nc1c(Br)cc([N+](=O)[O-])cc1Br	-5	50*	-16	10	3	4	23	-13
CCN(CC(=O)Nc1ccc2c(c1)OCCO2)C(=O)CN1C(=O)NC(C)(c2ccc(C)cc2)C1=O (stereo not drawn)	-21	x	-4	x	-3	-1	x	x
CN1CCN(C2CC(=O)N(CCc3ccccc3)C2=O)CC1 (stereo not drawn)	-3	-17	-1	-4	7	5	x	x
O=C(Cc1ccccc1)NN1C(=O)/C(=C/c2ccccc2C(=O)O)SC1=S	-7	16	11	4	3	5	x	x
O=C(N/N=C/c1ccncc1)c1ccccn1	-4	4	-17	9	-2	4	x	x
Cc1ccc(C2C(C(=O)O)c3ccccc3C(=O)N2C)c(C)c1 (stereo not drawn)	-5	5	-3	12	1	-2	x	x
O=C(NNc1c2ccccc2nc2ccccc12)c1ccccc1Cl	-3	11	-6	-1	1	1	x	x
C/C(Cn1nc([N+](=O)[O-])cc1C)=N\NC(=O)c1ccc(O)cc1O	x	41*	5	14	0	-3	4	6
Cc1cccc(C)c1NC(=O)CSc1ncnc2nc[nH]c12	-7	0	-2	11	-2	5	x	x
COc1c(O)c(O)c2oc(-c3ccccc3)cc(=O)c2c1OC	x	33*	51	26	-1	7	12	3
Cc1ccsc1C(=O)NNC(=O)Nc1ccc(Cl)c(Cl)c1	-3	41*	-3	5	1	-1	28	0
CCOc1cc(C2C(C#N)=C(N)Oc3cc(N)ccc32)ccc1O (stereo not drawn)	-18	25	x	-7	-3	6	x	x
OC(c1cccc(Cl)c1)c1nc(-c2cc3ccccc3o2)cs1 (stereo not drawn)	-6	x	x	x	x	x	x	x
O=[N+]([O-])c1ccc(Nc2ccc(Cl)cc2)nc1	-6	-5	-16	-9	x	-1	x	x
SMILES	CaV13 FRET inh	PfM18AAP inh-1	ALR inh	PolyA inhibitor	IDE act	IDE inh	PfM18AAP inh-2	CTSL1 counter
Cc1nnc(-c2ccc(Oc3ccc(Br)cc3)c([N+](=O)[O-])c2)o1	8	33*	2	-6	-1	2	-55	-1
COc1ccc(C(=O)OCC(=O)Nc2nnc(-c3ccccc3)o2)cc1	-5	42*	5	7	5	1	-21	-9
C/C(=N\Nc1ncc(Cl)cc1Cl)c1ccccn1	x	38*	x	-38	-8	x	-11	-9
CCOC(=O)/C(C#N)=C/c1cc2cc(C)c(C)cc2nc1Cl	-7	4	66	-6	6	7	x	x
CCN(CC)S(=O)(=O)c1cc([N+](=O)[O-])ccc1NNC(=O)Nc1ccc(Cl)c(Cl)c1	-4	50*	-2	-9	2	0	13	5
Cc1ccc(C(=O)N/C(=C/c2ccco2)C(=O)N2CCCCCC2)cc1	-7	11	7	4	4	5	x	x
Cc1ccc(S(=O)(=O)N2Cc3ccccc3CC2C(=O)Nn2cnnc2)cc1 (stereo not drawn)	-5	41*	0	-3	7	-3	36*	-3
COc1cc(CNCCCO)ccc1OCC(=O)NC(C)(C)C	-4	0	x	1	5	0	x	x
CCCCN(CC)C(=O)Cc1ccc(Br)cc1	-2	-1	-12	-2	1	2	x	x
COCc1cc(C)c(C#N)c(=S)[nH]1	x	32*	21	-19	-21	14	35*	-1
CCN(CC)S(=O)(=O)c1ccc(NN)nc1	-2	45*	14	-9	7	1	41*	-2
COc1cc(-c2cc(=O)c3c(O)c(OC)c(OC)c(O)c3o2)ccc1O	x	49*	99*	3	0	4	32*	3
COc1ccc(NC(=O)Cn2nnc(C(=O)NCc3cccs3)c2N)cc1Cl	-6	4	-5	-10	3	-3	x	x
O=C(CN1CCN(S(=O)(=O)c2ccc(Cl)cc2)CC1)c1ccc(O)c(O)c1	x	70*	99*	-1	6	3	39*	0
Cc1sc(NC(=S)Nc2ccc(F)cc2)c(C(N)=O)c1C	-4	47*	-39	-13	4	7	-6	-1
CC1=NN(c2ccc(Cl)cc2)C(=O)/C1=C\c1cccn1-c1ccc(S(N)(=O)=O)cc1	-2	3	2	-4	4	0	x	x
N#CC1=C(N)NC(=S)C(C(N)=O)C1c1ccc([N+](=O)[O-])cc1 (stereo not drawn)	-19	48*	68	4	-9	3	35*	7
C/C(=N\NC(=O)OC(C)(C)C)c1cccc([N+](=O)[O-])c1	-8	1	5	3	7	-1	x	x
CCCOc1ccc(F)cc1-c1cc(C(=O)NCc2cccc(Cl)c2)[nH]n1	-10	x	x	x	x	x	x	x
